Data taken from PubChem BioAssay AID1159580 (chemical genetic matrix, 2015).
Hit rate of the full screen: of about 5,500 compounds, about 2,000 (36%) were called active. About 18% were inconclusive and are not listed. Cut-off read from the data, not from the text of the source: active = normalized growth mostly below about 0.91 (no sharp cut-off); inconclusive = no clear call, values can overlap the other calls; inactive = mostly above about 0.92. The list shows a part of the results.

Experiment: chemical genetic growth profiling, strain panel (AID 1159580);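 note: tested at 20 µM; growth read once vehicle control cultures reached saturation at 30 °C; 1 = growth at the plate median or of vehicle wells; lower values mean less growth of the strain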
Settings: growth OD
[1] = S. cerevisiae deletion strains, locus YDL101C, strain DUN1, hits give low values
[2] = S. cerevisiae deletion strains, locus YHR030C, strain SLT2, hits give low values

Measured: normalized growth

CC(=O)c1sc(SCc2ccc(Cl)cc2)c2c1CC(C)(C)CC2=O
inactive: S. cerevisiae deletion strains, locus YAL013W, strain DEP1, hits give low values 0.97 | S. cerevisiae deletion strains, locus YBR229C, strain ROT2, hits give low values 1.06 | [1] 1.01 | S. cerevisiae deletion strains, locus YDL134C, strain PPH21, hits give low values 0.976 | S. cerevisiae deletion strains, locus YDR150W, strain NUM1, hits give low values 0.954 | S. cerevisiae deletion strains, locus YEL061C, strain CIN8, hits give low values 1.07 | S. cerevisiae deletion strains, locus YGR078C, strain PAC10, hits give low values 1 | [2] 0.793 | S. cerevisiae deletion strains, locus YHR087W, strain rtc3, hits give low values 1 | S. cerevisiae deletion strains, locus YJR043C, strain POL32, hits give low values 0.987 | S. cerevisiae deletion strains, locus YJR075W, strain HOC1, hits give low values 1.05 | S. cerevisiae deletion strains, locus YKL190W, strain CNB1, hits give low values 0.966 | S. cerevisiae deletion strains, locus YLR039C, strain RIC1, hits give low values 0.938 | S. cerevisiae deletion strains, locus YLR058C, strain SHM2 (second series), hits give low values 1.01 | S. cerevisiae deletion strains, locus YLR085C, strain ARP6, hits give low values 1.02 | S. cerevisiae deletion strains, locus YLR262C, strain YPT6, hits give low values 0.941 | S. cerevisiae deletion strains, locus YML094W, strain GIM5, hits give low values 1.01 | S. cerevisiae deletion strains, locus YMR219W, strain ESC1, hits give low values 1.03 | S. cerevisiae deletion strains, locus YMR263W, strain SAP30, hits give low values 0.936 | S. cerevisiae deletion strains, locus YMR307W, strain GAS1, hits give low values 1.03 | S. cerevisiae deletion strains, locus YNL128W, strain TEP1, hits give low values 0.981 | S. cerevisiae deletion strains, locus YNL153C, strain GIM3, hits give low values 0.971 | S. cerevisiae deletion strains, locus YNL298W, strain CLA4 (second series), hits give low values 0.952 | S. cerevisiae deletion strains, locus YNL322C, strain KRE1, hits give low values 0.993 | S. cerevisiae deletion strains, locus YNR030W, strain Alg12, hits give low values 0.941 | S. cerevisiae deletion strains, locus YPL055C, strain LGE1, hits give low values 1.12 | S. cerevisiae deletion strains, locus YPL241C, strain CIN2, hits give low values 0.907 | S. cerevisiae deletion strains, locus YPR135W, strain CTF4, hits give low values 0.819 | S. cerevisiae strains, strain wild type, hits give low values 0.955

Cc1ccc(S(=O)(=O)CCSC2=CC(=O)CC(C)(C)S2)cc1
inactive: S. cerevisiae deletion strains, locus YAR019C, strain CDC15, hits give low values 1.01 | S. cerevisiae deletion strains, locus YBL105C, strain PKC1, hits give low values 0.987 | S. cerevisiae deletion strains, locus YBR135W, strain CKS1, hits give low values 1 | S. cerevisiae deletion strains, locus YBR136W, strain MEC1, hits give low values 1 | S. cerevisiae deletion strains, locus YBR160W, strain CDC28, hits give low values 0.998 | S. cerevisiae deletion strains, locus YDL017W, strain CDC7, hits give low values 0.998 | S. cerevisiae deletion strains, locus YDL028C, strain MPS1, hits give low values 1 | [1] 1 | S. cerevisiae deletion strains, locus YDL108W, strain KIN28, hits give low values 1 | S. cerevisiae deletion strains, locus YDL132W, strain cdc53, hits give low values 1 | S. cerevisiae deletion strains, locus YDL214C, strain PRR2, hits give low values 0.98 | S. cerevisiae deletion strains, locus YDR052C, strain DBF4, hits give low values 1 | S. cerevisiae deletion strains, locus YDR054C, strain cdc34, hits give low values 0.998 | S. cerevisiae deletion strains, locus YDR226W, strain ADK1, hits give low values 0.994 | S. cerevisiae deletion strains, locus YDR477W, strain SNF1, hits give low values 0.974 | S. cerevisiae deletion strains, locus YER123W, strain YCK3, hits give low values 0.924 | S. cerevisiae deletion strains, locus YER133W, strain GLC7, hits give low values 0.895 | S. cerevisiae deletion strains, locus YFL009W, strain cdc4, hits give low values 0.997 | S. cerevisiae deletion strains, locus YFL029C, strain CAK1, hits give low values 1.01 | S. cerevisiae deletion strains, locus YFR003C, strain YPI1, hits give low values 0.997 | S. cerevisiae deletion strains, locus YFR019W, strain FAB1, hits give low values 0.905 | S. cerevisiae deletion strains, locus YFR028C, strain CDC14, hits give low values 0.998 | S. cerevisiae deletion strains, locus YGR040W, strain KSS1, hits give low values 0.948 | S. cerevisiae deletion strains, locus YGR052W, strain FMP48, hits give low values 0.987 | S. cerevisiae deletion strains, locus YGR092W, strain DBF2, hits give low values 1 | [2] 0.987 | S. cerevisiae deletion strains, locus YHR079C, strain IRE1, hits give low values 1.06 | S. cerevisiae deletion strains, locus YHR082C, strain KSP1, hits give low values 1.08 | S. cerevisiae deletion strains, locus YHR205W, strain SCH9, hits give low values 0.988 | S. cerevisiae deletion strains, locus YIL147C, strain SLN1, hits give low values 0.997 | S. cerevisiae deletion strains, locus YJL095W, strain BCK1, hits give low values 0.948 | S. cerevisiae deletion strains, locus YJL128C, strain PBS2, hits give low values 1.02 | S. cerevisiae deletion strains, locus YJL157C, strain FAR1, hits give low values 0.973 | S. cerevisiae deletion strains, locus YJR016C, strain ILV3, hits give low values 0.999 | S. cerevisiae deletion strains, locus YJR066W, strain TOR1 (second series), hits give low values 0.892 | S. cerevisiae deletion strains, locus YJR066W, strain TOR1, hits give low values 1.04 | S. cerevisiae deletion strains, locus YKL048C, strain ELM1, hits give low values 0.985 | S. cerevisiae deletion strains, locus YKL067W, strain YNK1, hits give low values 0.987 | S. cerevisiae deletion strains, locus YKL101W, strain HSL1, hits give low values 0.995 | S. cerevisiae deletion strains, locus YKL193C, strain SDS22, hits give low values 1 | S. cerevisiae deletion strains, locus YKL203C, strain TOR2, hits give low values 0.978 | S. cerevisiae deletion strains, locus YLR113W, strain HOG1, hits give low values 1.05 | S. cerevisiae deletion strains, locus YLR133W, strain CKI1, hits give low values 0.963 | S. cerevisiae deletion strains, locus YLR403W, strain SFP1, hits give low values 0.95 | S. cerevisiae deletion strains, locus YML070W, strain DAK1, hits give low values 0.965 | S. cerevisiae deletion strains, locus YMR001C, strain CDC5, hits give low values 0.999 | S. cerevisiae deletion strains, locus YMR205C, strain PFK2 (second series), hits give low values 0.974 | S. cerevisiae deletion strains, locus YMR277W, strain FCP1, hits give low values 1 | S. cerevisiae deletion strains, locus YNL006W, strain LST8, hits give low values 0.996 | S. cerevisiae deletion strains, locus YNL020C, strain ARK1, hits give low values 0.979 | S. cerevisiae deletion strains, locus YNL161W, strain CBK1, hits give low values 1 | S. cerevisiae deletion strains, locus YNL183C, strain NPR1, hits give low values 1.02 | S. cerevisiae deletion strains, locus YNL207W, strain RIO2, hits give low values 1 | S. cerevisiae deletion strains, locus YNL222W, strain SSU72, hits give low values 1 | S. cerevisiae deletion strains, locus YNL307C, strain MCK1 (second series), hits give low values 0.977 | S. cerevisiae deletion strains, locus YOL078W, strain AVO1, hits give low values 0.997 | S. cerevisiae deletion strains, locus YOL136C, strain PFK27, hits give low values 0.929 | S. cerevisiae deletion strains, locus YOR061W, strain CKA2, hits give low values 0.969 | S. cerevisiae deletion strains, locus YOR119C, strain RIO1, hits give low values 0.996 | S. cerevisiae deletion strains, locus YOR231W, strain MKK1, hits give low values 0.968 | S. cerevisiae deletion strains, locus YOR329C, strain SCD5, hits give low values 1 | S. cerevisiae deletion strains, locus YPL031C, strain PHO85, hits give low values 0.961 | S. cerevisiae deletion strains, locus YPL153C, strain RAD53, hits give low values 0.959 | S. cerevisiae deletion strains, locus YPL204W, strain HRR25, hits give low values 0.912 | S. cerevisiae deletion strains, locus YPL209C, strain IPL1, hits give low values 0.998 | S. cerevisiae deletion strains, locus YPL256C, strain CLN2, hits give low values 1.09 | S. cerevisiae deletion strains, locus YPR025C, strain CCL1, hits give low values 1 | S. cerevisiae deletion strains, locus YPR106W, strain ISR1, hits give low values 1.01 | S. cerevisiae deletion strains, locus YPR111W, strain DBF20, hits give low values 0.999 | S. cerevisiae deletion strains, strain NNK1, hits give low values 1.03 | S. cerevisiae deletion strains, strain TSCII, hits give low values 1
